Screening data deposited in PubChem by University of Kansas High Throughput Screening Laboratory.
Rows were chosen to be rich in hits. Some 3.5% of all compounds tested hit in one or more screens of this group.
mHTT-CaM PPI inh = disrupts binding of mutant huntingtin to calmodulin; AID 1671202; inhibition, % at 15 µM; AlphaScreen His-mHTT/GST-CaM binding, luminescence; hit rate 3.6% among 190,000; P42858;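 note: 0% = both proteins with DMSO and 100% = one protein alone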
Pf apPOL inh = Pf-apPOL DNA polymerase inhibition | Recombinant Pf-apPOL, molecular beacon fluorescence, 1.5 h | inhibition, % at 10 µM | hit rate 0.25% among 210,000 | AID 1794808
* = called active by the depositor; i = inactive; nt = no result shown. Cut-off read from the data, not from the text of the source: active = inhibition above about 50%; inactive = the rest.

SMILES | mHTT-CaM PPI inh | Pf apPOL inh
COc1cc(O)c(C(CCN2CCCC(C)C2)c2cc(OC)c(OC)c(OC)c2)c(OC)c1 (stereo not drawn) | 9 | -6
CC(C)C(=O)N(C)CC(=O)N1N=C(c2ccc(F)cc2)CC1c1ccccc1 (stereo not drawn) | 17 | -3
COc1ccc(C2SCCN2S(=O)(=O)c2cccc([N+](=O)[O-])c2)cc1 (stereo not drawn) | 19 | 5
CC(C)NC(=O)c1cncc(-c2ccc(F)cc2F)c1 | 6 | 63*
Cc1cc(C)cc(N=Cc2[nH]c3ccc(Br)c(Cl)c3c2O)c1 | 4 | -3
COc1ccc(C(=O)N2CCc3c(c(C(=O)NCc4ccc5c(c4)OCO5)nn3C)C2)cc1 | 47 | -7
O=C(NCCc1ccc(F)cc1)c1c(Cl)cccc1Cl | -7 | -3
COc1cccc(C=C2Oc3c(ccc4c3CN(Cc3ccccn3)CO4)C2=O)c1OC | 100* | -92
COc1ccc(CNC(=O)c2ncn[nH]2)cc1 | 87* | -6
O=C(c1ccc(Cn2c(=O)[nH]c3ccccc3c2=O)cc1)N1CCc2ccccc2C1 | 60* | -6
O=C(NCc1ccc(F)cc1)c1ccc2c(c1)Sc1ncccc1C(=O)N2C1CC1 | 3 | -9
COc1cc2c(cc1[N+](=O)[O-])OCO2 | -5 | nt
CCNc1cc(N2CCCC(CCC(=O)Nc3ccc(OC)cc3OC)C2)ncn1 (stereo not drawn) | 17 | -6
COCCn1c(C2CCN(C(=O)c3cc(C)cc(C)c3)C2)nc2cccnc21 (stereo not drawn) | 8 | -3
Cc1ccc(CS(=O)(=O)Cc2ccc(C(=O)NCCCOC(C)C)o2)cc1 | 1 | 14
CCc1nc(-c2ccc(C(=O)N(C)C)cc2)no1 | -4 | -3
CC1=NN(c2ccccc2)C(=O)/C1=C/c1ccc(-c2cccc(C(=O)O)c2)o1 | 76* | -12
CN(C)c1cccc(C(=O)NCc2cccnc2-c2ccccc2)c1 | 6 | -10
Cc1cccc(N2CCN(C(=O)C3CCCN(c4cnn(C)c(=O)c4)C3)CC2)c1C (stereo not drawn) | 34 | -4
CC(C)Cc1cc(-c2ccc([N+](=O)[O-])cc2)c(C#N)c(N)n1 | 4 | 0
O=C(NC1=NCCS1)c1ccc2nc(-c3ccco3)c(-c3ccco3)nc2c1 | 72* | -4
O=C(NCCc1ccc(F)cc1)C1CC(=O)N(CCc2c[nH]c3ccc(Cl)cc23)C1 (stereo not drawn) | 8 | -2
COc1ccc(NC(=O)CSc2ncccn2)cc1 | -2 | 2
Cc1ccc2c(c1)=C(c1sc(N3CCOCC3)nc1O)C(=O)N=2 | 0 | 1
CC(Oc1ccc(Cl)cc1Cl)C(=O)Nc1ncccn1 (stereo not drawn) | -5 | -2
SMILES | mHTT-CaM PPI inh | Pf apPOL inh
COc1cc(OC)c(OC)cc1C=C1Oc2c(ccc3c2CN(Cc2ccccn2)CO3)C1=O | 97* | -52
O=C(Cc1ccc(F)cc1)Nc1nc(-c2ccccn2)cs1 | 85* | -8
O=C(Nc1ccc(-c2nc3ccccc3s2)c(O)c1)c1ccc(F)cc1 | -4 | 0
O=C(c1cccs1)N1CCCN(c2cc(-c3ccccc3)[nH]n2)CC1 | 22 | -6
CSc1cccc(NC(=O)Cn2ccc3c(=O)[nH]ccc32)c1 | 1 | 19
COc1ccccc1CNS(=O)(=O)c1ccc([N+](=O)[O-])cc1 | 7 | -1
CC(C)(C)NS(=O)(=O)c1ccc2oc3ccc(S(=O)(=O)NC(C)(C)C)cc3c2c1 | 15 | 8
COc1ccc(OC)c(NC(=O)C2CCc3sc(C(=O)N4CCCC4)cc3C2)c1 (stereo not drawn) | 27 | 1
O=C(Nc1cccc(-c2ccc(N3CCCC3)nn2)c1)c1cc(-c2cccs2)[nH]n1 | 99* | 1
NC(=O)CNC(=O)C1CCCc2c1[nH]c1ccc(Cl)cc21 (stereo not drawn) | 10 | -7
CC1=NN(c2cccc(Cl)c2)C(=O)/C1=C/c1ccc(-c2cc([N+](=O)[O-])ccc2O)o1 | 92* | -3
COc1cc(OC)cc(C2=Cc3ccccc3C(CC(C)=O)N2c2ccc(C#CCCO)cc2)c1 (stereo not drawn) | -9 | -4
CCOc1ccc(CNS(=O)(=O)c2ccc3[nH]c4c(c3c2)CCCC4)cc1OC | 59* | 0
O=[N+]([O-])c1ccccc1CNc1ccc(F)c(F)c1 | 24 | -3
Cc1ccc2nc(-c3ccc(Br)cc3)oc(=O)c2c1 | -9 | -3
CSc1ccc(N2CC(c3nnc(NC(=O)c4ccc(Cl)cc4)o3)CC2=O)cc1 (stereo not drawn) | 9 | -2
CNC(=O)N1CCCC(c2cccc(C(=O)N3CCN(c4cc(C)ccc4C)CC3)c2)C1 (stereo not drawn) | 80* | -6
O=C1OC(c2ccccc2)=C/C1=C1/c2ccccc2-c2ncccc21 | 67* | -1
COc1ccc(OC)c(NC(=O)N2CCC3(CC2)Nc2cc(F)ccc2-n2cccc23)c1 | 63* | 1
CCOc1ccc2c(c1)OC(=Cc1ccc3c(c1)OCO3)C2=O | -6 | 3
COc1ccc(CN([C@H](C)CO)S(=O)(=O)N(Cc2ccccc2)[C@H](CO)C(C)C)cc1 | 16 | 2
CCSc1nnc2c(n1)OC(c1ccccn1)Nc1ccc(Br)cc1-2 (stereo not drawn) | 10 | 0
CCN1c2ccc(C)cc2C(=O)NC12CCN(C(=O)c1ccc(Cl)cc1)CC2 | -6 | -4
COc1ccc(OC)c(S(=O)(=O)NCC(c2cccc3ccccc23)N(C)C)c1 (stereo not drawn) | 4 | 0
COc1ccc(N2CC(c3nnc(NC(=O)Cc4cccc(F)c4)o3)CC2=O)cc1 (stereo not drawn) | 29 | -3
